Hits are enriched below; roughly 6.2% of the tested compounds scored in any of these assays.
Gal4-VP16 FLuc – counter-screen for ROR gamma inhibitors: Gal4-VP16 reporter; AID 2546; hit rate 3.5% among 310,000; Potency, µM (titrated, usually from 53.6 µM), most hits filed as inhibitors; Drosophila S2 Gal4-VP16 UAS-luciferase, luminescence, 20 h;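 also: Gal4-VP16 expression switched on by copper sulfate through the metallothionein promoter; nearly all actives have a fitted effect of over 50% in size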
RORg inh – inhibitors of mouse ROR gamma transcriptional activity | P51450 | Drosophila S2 Gal4-RORgamma UAS-luciferase reporter, 20 h | Potency, µM (titrated, usually from 53.6 µM), usual class: inhibitors | hit rate 5.4% among 310,000 | AID 2551; also: nearly all actives have a fitted effect of over 60% in size
Target sequence (P51450 whole entry, looked up, the tested form may be a part): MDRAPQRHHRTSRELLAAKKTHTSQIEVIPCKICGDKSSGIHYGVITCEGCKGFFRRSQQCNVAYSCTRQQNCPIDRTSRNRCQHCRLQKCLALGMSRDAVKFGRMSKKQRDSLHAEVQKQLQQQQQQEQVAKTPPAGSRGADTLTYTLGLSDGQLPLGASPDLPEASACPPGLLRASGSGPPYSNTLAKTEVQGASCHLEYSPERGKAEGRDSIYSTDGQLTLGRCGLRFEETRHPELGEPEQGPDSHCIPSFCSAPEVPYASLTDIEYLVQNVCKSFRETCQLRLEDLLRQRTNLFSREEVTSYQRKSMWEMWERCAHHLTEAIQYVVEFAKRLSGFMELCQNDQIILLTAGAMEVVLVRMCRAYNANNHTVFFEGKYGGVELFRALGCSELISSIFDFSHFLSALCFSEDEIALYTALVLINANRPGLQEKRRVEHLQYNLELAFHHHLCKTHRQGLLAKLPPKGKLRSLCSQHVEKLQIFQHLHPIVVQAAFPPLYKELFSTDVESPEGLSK
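Drosophila Schneider cells stably carrying a metallothionein-driven Gal4 DBD–ROR gamma fusion and a UAS-Photinus luciferase reporter were exposed to compound for 1 hr, then induced with copper sulfate (700 uM final) for 20 hr at ambient temperature before luminescence reading.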
KinaseGlo FLuc – blocks Kinase-Glo luciferase, a counter-screen artifact. Q27757. Kinase-Glo luciferase, ATP luminescence, 8 min. Potency, µM (highest dose often 38.3 µM), most hits filed as inhibitors. hit rate 0.28% among 200,000; also: nearly all actives have a fitted effect of over 60% in size
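Substrate mix (final 50 mM imidazole pH 7.2, 50 mM KCl, 7 mM MgCl2, 10 uM ATP, 0.01% Tween 20, 0.05% BSA) plus pin-tool compound, then Kinase-Glo detection mix; 8 min ambient, luminescence read.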
Hits are given with their value; 0 = inactive; ? = inconclusive; - = no result shown; [ ] = remark or other dose. Calls follow the shape of the dose curve; as a rule, active = well fitted curve in the direction sought with a large enough effect; inconclusive = small, poorly fitted or top-dose-only effect, or another doubt; inactive = no such curve, though single readings can be large; an effect the other way counts as inactive or inconclusive.

SMILES	Gal4-VP16 FLuc	RORg inh	KinaseGlo FLuc
CN=c1scc(C)n1/N=C/c1ccc(O)c(O)c1O	7.1µM	2.2µM	?
Cc1nc2ccccn2c1C(=O)/C=C/c1ccc(F)cc1	?	8.9µM	0
O=C1c2ccccc2C(=O)c2c1ncn2-c1ccccc1	?	11.2µM	0
CN(C)c1ccc(C2(c3ccc(N(C)C)cc3)OC(=O)c3cc(N(C)C)ccc32)cc1	0	0	-
O=C(CSc1cccc2cccnc12)Nc1cc(C(=O)O)cc(C(=O)O)c1	0	0	-
O=c1c2ccccc2nc2c3ccccc3cnn12	0	0	0
C/C(=C/Cc1c(O)cc2oc(C)cc(=O)c2c1O)COC1OC(CO)C(O)C(O)C1O (configuration not stated)	0	0	0
CCCn1c(-c2ccc(F)cc2)nc2c(NCCCN(CCO)CCO)nc(C)nc21	0	0	0
C=CCNCc1cc(=O)n2c(-c3ccccc3)csc2n1	0	0	-
CCOc1ccccc1N(CC(=O)Nc1c(C)n(C)n(-c2ccccc2)c1=O)S(=O)(=O)c1ccccc1	0	0	-
CCCCC(=O)NC(=S)Nc1ccccc1N1CCCCC1	8.9µM	4.5µM	0
COc1ccc(C(=O)NCc2ccc3c(c2)cc(C)n3C)cc1OC	0	0	0
CC(=O)Nc1ccccc1C(=O)N1CC2(C)CC1CC(C)(C)C2 (configuration not stated)	0	0	0
Clc1ccccc1-c1nc(-n2ccnc2)c2ccccc2n1	0	?	-
CCNC(=S)Nc1ccc(N2CCCCC2)cc1	0	13µM	0
COCCOC(=O)/C(C#N)=C/c1cn(Cc2ccccc2)nc1-c1cccnc1	0[10 µM]	0	0
O=C(CC12CC3CC(CC(C3)C1)C2)NC(=S)NCc1ccco1	?	3.55µM	0
Cc1ccc(-c2cc(NC(=O)c3ccccc3)on2)cc1	0	0	-
Cc1cc(Br)ccc1NC(=O)CSc1nnc(CN2CCOCC2)n1C	0	0	-
COCCNc1nc(-c2ccc(OC)cc2)c(-c2ccc(OC)cc2)s1	0	11µM	0
Cc1ccc(-c2c[n+](CC(=O)Nc3cc(=O)n(C)c(=O)n3C)c3n2CCC3)cc1	0	0	0
C/C(CCc1ccc2c(c1)OCO2)=N\N=C1\NC(=O)CC(C(=O)Nc2ccccc2F)S1 (configuration not stated)	?	11.2µM	0
Cc1ccc(O)c(NC(=S)NC(=O)/C=C/c2ccco2)c1	?	7.9µM	0
O=c1c(-c2ccc(Cl)cc2)nc2cnc(N3CCOCC3)nc2n1C1CC1	0	0	0
O=S1(=O)CCOC[C@H](c2ccccc2)N1Cc1ccccc1F	0	0	-
SMILES	Gal4-VP16 FLuc	RORg inh	KinaseGlo FLuc
CCOC(=O)c1c(/N=C/C2=C(O)CC(C)(C)CC2=O)sc(C)c1C	0	0	0
Cc1[nH]c2ccc(-c3n[nH]c(=S)n3-c3ccc(Br)cc3)cc2c1C	0	7.9µM	0
COc1cc(C)ccc1OCCCOc1ccccc1Br	0	13µM	0
CC(C)C(=O)NCCCc1ccccc1	0	0	0
CC(=O)CSc1ccc(-c2nc3cc(C)c(C)cc3[nH]2)cn1	0	0	0
O=S(=O)(Nc1cccc2cccnc12)c1ccc(Br)cc1	1.3µM	0.56µM	-
COc1ccccc1OCCCOc1ccc(C)cc1Br	0	0	0
COc1ccc(C(=O)NCCc2cnc[nH]2)cc1OC	0	0	-
Cc1ccc(C(=O)N2c3ccccc3N(Cc3ccccc3)C(=O)C2(C)C)cc1	?	0	0
Cc1cccc(/C=N/NC(=O)Cn2nnnc2N)n1	0	0	-
CC1CC[C@@]2(C(=O)O)CCC3(C)C(=CCC4[C@]5(C)CC(O)C(O)[C@](C)(CO)C5C(O)C[C@@]43C)C2C1C (some centres not stated)	0	0	0
CCOC(=O)C1CCN(CC(=O)Nc2c(C(=O)OC)[nH]c3ccc(Cl)cc23)CC1	10µM	?	0
Cc1nc2ccccc2c(=O)n1/N=C/c1ccccc1	?	0	0
c1ccc(CNc2oc(-c3ccccc3)nc2-c2ccccc2)cc1	0	0	0
CCOC(=O)C(C(=O)Nc1cccc(C)n1)C1CCCCC1 (configuration not stated)	0	0	0
NNC(=O)c1ccc2nc(-c3ccc(Br)cc3)cn2c1	?	11.2µM	0
CC(C(=O)Nc1nc2ccccc2[nH]1)N1C(=O)C2CC=CCC2C1=O (configuration not stated)	0	10µM	0
Nn1c(N2CCCCC2)nc2ccccc21	0	0	0
Oc1ccc(/C=C/c2ccc3ccccc3n2)cc1	11.2µM	7.94µM	?
CN(C)c1cccc(C(=O)NNC(=S)NC2CC3CCC2C3)c1 (configuration not stated)	0	3.98µM	0
COc1ccccc1C(CNC(=O)c1ccc(S(=O)(=O)NCc2ccco2)cc1)N(C)C (configuration not stated)	0	0	0
CCOc1cc2[nH]c(=S)n(CCCOC)c(=O)c2cc1OCC	?	11.2µM	0
O=C(c1cccc([N+](=O)[O-])c1)N1CCN(S(=O)(=O)N2CCCCC2)CC1	0	0	-
Cc1cc(=O)[nH]c(SCc2cc(=O)n3nc(C)sc3n2)n1	0	0	0
CCC1=C(OC(=O)N(CC)CC)N2C(=O)OC(=NCCOC)[C@]2(C)[C@H]2C1=CC[C@H]1C(=O)NC(=O)[C@H]12	0	0	0
SMILES	Gal4-VP16 FLuc	RORg inh	KinaseGlo FLuc
CC(C)[C@H](NC(=O)N1CCC(Cc2ccccc2)CC1)C(=O)O	0	0	-
COc1ccc2c(C)nc(Nc3nc(C)cc(C)n3)nc2c1	1.3µM	0.25µM	0
O=C(NNC(=S)Nc1ccc(Cl)cc1Cl)c1ccc(N2CCOCC2)c([N+](=O)[O-])c1	?	11µM	0
N[C@H](C(=O)O)c1cc(O)cc(O)c1	0	0	0
CC1(C)CC2CC(C)(CN2C(=S)Nc2ccccc2F)C1 (configuration not stated)	0	4µM	0
CC(C)(C)C(=O)C(Oc1ccc(Cl)cc1)n1ccnc1 (configuration not stated)	0	0[10 µM]	-
Cc1ccc(CC(=O)Nc2ncc([N+](=O)[O-])s2)cc1	0	0	0
Cc1ccc(C(=O)/C=C\C(=O)c2ccc(C)cc2)cc1	10µM	0	0
COc1ccc(C2c3c(ncn(CCCO)c3=N)Oc3ccc4ccccc4c32)cc1 (configuration not stated)	0	0	-
COc1ccc(CNC(=O)CN(C)Cc2ccc(C(C)(C)C)cc2)cc1	0	0	-
Cc1nn2cc(-c3ccccc3)nc2[nH]c1=O	0	0	-
O=C(c1cc(Cl)ccc1Cl)N1CCN(c2ccccn2)CC1	0	0	0
COc1cccc(-c2nn(-c3ccccc3)cc2CN(C)Cc2c(C)nc3ccccn23)c1	?	7.1µM	0
Cc1ccc(CN2CCN(CC(=O)N/N=C/c3ccccc3F)CC2)cc1	0	0	-
C=CCOc1c(Br)cc(CNc2ccc(NC(=O)C(C)C)c(OC)c2)cc1OCC	?	0	0
Cc1cc(C)cc(NC(=O)c2cc(C)n(Cc3cccs3)c2C)c1	0	0	-
COc1ccc(C2CC(c3ccccc3)=NN2S(=O)(=O)c2ccccc2)cc1 (configuration not stated)	4.5µM	?	-
CCc1noc(C)c1C(=O)N1CCCC(N2CCN(c3ccccc3F)CC2)C1 (configuration not stated)	0	0	-

High-throughput results from PubChem BioAssay.
